Assay results published in the supplement of paper PMC13392028.
In all, about 4,100 sequences were measured (“RBNS R-value (6-mer enrichment in protein-bound RNA vs input library)”: median about 0.99, highest 2% from about 1.4 on). What follows is part of a selection rich in the highest values, with near analogues and random picks from the rest.

Tested on: PfIESI-1 RRM domain (Plasmodium falciparum ortholog aa 875-1232, GST fusion)
Test: RBNS R-value (6-mer enrichment in protein-bound RNA vs input library) (ratio); higher = stronger binding preference; the methods of the paper give 50 / 100 / 500 nM protein instead
Procedure, shortened: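 The R-value, taken from the Burge lab pipeline, gives the enrichment of each motif in bound RNA relative to the input library. Motifs were 6-mers, and data come from one replicate. GST-tagged RNA-recognition-motif regions of orthologues from three Plasmodium species, made in E. coli and purified, were mixed at room temperature with a random 40-mer in vitro transcribed RNA library. Complexes were pulled down on glutathione magnetic agarose beads, washed three times, and bound and input RNA were reverse transcribed and sequenced on a MiSeq.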

Sequence	RBNS R-value (protein concentration: 250 nM)	RBNS R-value (protein concentration: 500 nM)	RBNS R-value (protein concentration: 1000 nM)
UGUAAU	0.85	0.907	0.853
ACACCC	1.53	1.28	1.33
CGAUGC	1.26	1.22	1.18
GCGAAU	1.01	1.07	1.04
GAUAGC	1.44	1.48	1.3
CCUUGU	0.991	0.946	0.954
AUCCUA	0.949	0.898	0.9
ACUGCC	1	0.929	0.986
UUGACU	1.07	1.06	1.05
AGGGAG	1.09	1.11	1.06
CUUUGA	1.35	1.41	1.26
GGAUGC	1.04	0.968	1.07
GGCACC	1.38	1.2	1.29
UUGAGU	1	1.04	1.02
GCAUGG	0.998	0.987	1.04
AGUAAA	0.862	1.01	0.909
GAAUAC	0.992	1.04	0.993
AUUCUU	1.04	1.06	1.02
GCGAUU	1.23	1.24	1.15
CGUAAA	0.871	0.956	0.929
ACUUGU	0.921	0.923	0.962
UCAUAC	0.811	0.758	0.768

Sequence	RBNS R-value (protein concentration: 250 nM)	RBNS R-value (protein concentration: 500 nM)	RBNS R-value (protein concentration: 1000 nM)
GGUGAG	1.02	1.02	1.02
AUUGAG	1.07	1.1	1.04
GAUUCA	1.44	1.56	1.35
AAUGGG	1.03	1.06	1.03
GCCUGA	1.45	1.4	1.32
CAUCUC	0.925	0.891	0.96
GAGAAC	1.24	1.31	1.27
UGAUAG	1.87	2.08	1.65
ACCCCG	1.29	1.16	1.25
CUUAGC	0.907	0.84	0.885
GAUGGG	1.47	1.46	1.34
GCCAUA	0.918	0.859	0.881
UAAAUA	0.769	0.893	0.797
CCGGGA	1.4	1.21	1.27
CCCAGG	1.27	1.21	1.27
ACCGAG	1.34	1.24	1.25
CAUGGC	1.03	0.999	1.03
GCUUGC	1.01	0.943	0.985
AUGAGC	1.14	1.16	1.1
ACAUGA	1.25	1.37	1.2
CACCCA	1.42	1.26	1.31
GCAGGU	1.01	0.998	1.07

Sequence	RBNS R-value (protein concentration: 250 nM)	RBNS R-value (protein concentration: 500 nM)	RBNS R-value (protein concentration: 1000 nM)
CGGGGA	1.15	1.1	1.16
ACGAUG	1.33	1.38	1.21
GCACUA	0.903	0.86	0.892
AGAGUC	1.01	1.03	1.05
AAGGUA	0.941	1.01	0.987
UGGCUU	1.01	0.984	0.967
GCCUCA	0.982	0.946	1.02
UCUGCG	0.996	0.968	1
GUCCUC	0.918	0.874	0.925
UCUUGA	1.3	1.32	1.25
UCUCGA	1.01	1	1.04
AUCUGA	1.24	1.3	1.19
AAAUAA	0.785	0.993	0.847
CGAUCA	0.917	0.906	0.977
UUGGGU	0.975	0.933	0.982
CAUAUA	0.762	0.733	0.715
CACCUA	1.09	1.01	1.01
CAUAAU	0.76	0.795	0.73
UUCUAC	0.96	0.873	0.911
CCUUUA	0.814	0.763	0.779
AACACA	0.942	1.02	0.978
AUUCUG	1.19	1.22	1.1

Sequence	RBNS R-value (protein concentration: 250 nM)	RBNS R-value (protein concentration: 500 nM)	RBNS R-value (protein concentration: 1000 nM)
UAAAAC	0.916	1.05	0.979
CCACGA	1.17	1.13	1.15
GAUGCG	1.41	1.42	1.31
GAAAAU	1.12	1.29	1.19
GUGAAA	1.01	1.12	1.09
AAUGAU	2.28	2.5	1.88
AGAUGC	1.18	1.17	1.14
CACCCG	1.67	1.33	1.41
CAUUUU	0.932	0.925	0.962
CCGAGA	1.59	1.4	1.41
CCCGGU	1.22	1.12	1.21
CUAGAG	1.1	1.1	1.09
AGAUUA	0.942	1.04	0.964
CUUUAU	0.759	0.733	0.732
UACCCA	1.07	1.01	1.01
GAUUUA	1.33	1.46	1.22
GUCUUA	0.784	0.786	0.826
AAUUUG	1.08	1.18	1.11
GACGAG	1.12	1.13	1.11
